Experimental data from PubChem BioAssay AID1852 (Sanford-Burnham Center for Chemical Genomics, 2009).
The whole screen tested about 2,500 compounds, of which about 1,100 (44%) were called active.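 How the source made its calls: active means inhibition above 50% at 4 µM in the single-point screen; inactive means inhibition of 50% or less.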 So high a share suggests a set chosen from earlier hits. Some of the results follow.

test: TNF-a-driven NF-kB reporter inhibitors, primary screen, selectivity assay for NOD1/NOD2 signaling inhibitor project, cell-based, HEK293T NF-kB-Luc, luminescence (AID 1852); conditions: TNF-a induced, 14 h, at 4 µM, active compounds read high

Structure (SMILES)	inhibition
Cc1nc2ccccc2c2oc(C(=O)NCC3COc4ccccc4O3)cc12 (stereo not drawn)	39.3% (inactive)
COc1cc([N+](=O)[O-])cc(/C=C2/SC(=S)N(Cc3ccccc3)C2=O)c1O	81.1% (active)
N#CCCS(=O)(=O)c1nnnn1-c1ccccc1	75.5% (active)
C[C@@H]1C[C@@H]2O[C@H]2/C=C\C=C\C(=O)Cc2c(Cl)c(O)cc(O)c2C(=O)O1	96.5% (active)
Cc1cc(OCC(=O)Nc2ccncc2)cc(C)c1Cl	41% (inactive)
CCOC(=O)C1=C(C)N=c2s/c(=C/c3cccc([N+](=O)[O-])c3O)c(=O)n2C1c1ccccc1 (stereo not drawn)	74.5% (active)
Cc1ccc(CNc2ncnc(N)c2[N+](=O)[O-])cc1	36.2% (inactive)
O=[N+]([O-])c1ccc(O)c(/C=N\N=C2c3ccccc3-c3ccccc32)c1	77% (active)
CCOC(=O)C1(Cc2ccccc2C)CCCN(C(=O)CN2C(=O)CSC2=O)C1 (stereo not drawn)	31.1% (inactive)
Cc1ccc(Cl)cc1N1CCN(C(=O)CSc2nnc3n2C(C)(C)Cc2ccccc2-3)CC1	95.1% (active)
O=c1c2ccccc2nc(/C=C/c2cc(Br)ccc2O)n1CCCO	59% (active)
Cc1ccc(Oc2c(C(N)=O)cc([N+](=O)[O-])cc2[N+](=O)[O-])cc1	-11.8% (inactive)
Cc1ccc(/C=C2\SC(=S)N(CCCC(=O)NNC(=O)c3ccccc3O)C2=O)cc1	67.9% (active)
CCn1c(NC(=O)/C=C/c2ccc(F)cc2)nc2ccccc21	0% (inactive)
O=C(c1ccc2c(c1)N(Cc1ccccc1)C(=O)c1ccccc1S2)N1CCCC1	34.7% (inactive)
c1cc(-c2nnc3sc(C4CCCCC4)nn23)ccn1	57.5% (active)
Nc1nc(CCl)nc(Nc2cccc3ccccc23)n1	44.3% (inactive)
O=[N+]([O-])c1ccc(Sc2cccc3cccnc23)c([N+](=O)[O-])c1	103% (active)
O=[N+]([O-])c1cccc(/C=N\N=C2c3ccccc3-c3ccccc32)c1O	7.7% (inactive)
NC(=O)c1nsc(C(=O)N(c2ccccc2F)C(C(=O)NCc2ccc(F)cc2)c2ccc(O)cc2)c1N (stereo not drawn)	69.7% (active)
Cc1ccc(OCCN2CCN(c3ncnc4sc(C)c(C)c34)CC2)cc1	63% (active)
Cc1ccc(NS(=O)(=O)c2cc(NC(=O)c3ccc4c(c3)NC(=O)CS4)ccc2C)c(C)c1	3.2% (inactive)
Cc1c(OCC(=O)N2CCN(c3ccccc3)CC2)ccc2c3c(c(=O)oc12)CCCC3	14.2% (inactive)
COc1cccc(NS(=O)(=O)c2ccc3c(c2)CCN3C(C)=O)c1	41.6% (inactive)
O=C1CCC2S/C(=C/Nc3ccc(C(F)(F)F)cc3)C(=O)N12 (stereo not drawn)	95.8% (active)

Structure (SMILES)	inhibition
Nc1cc2ccncc2c2ccccc12	90.8% (active)
CC(C)C(=O)N1CCN(c2nc(-c3ccc(Cl)cc3)cs2)CC1	-37.6% (inactive)
CCc1ccc(NC(=O)C2CCN(S(=O)(=O)c3ccc4c(c3)CC(C)N4C(C)=O)CC2)cc1 (stereo not drawn)	70% (active)
COc1ccc(NS(=O)(=O)c2cccc(NC(=O)c3ccc(Cl)nc3)c2)cc1	42% (inactive)
Nc1ncnc(Sc2ccc(Cl)cc2)c1[N+](=O)[O-]	1% (inactive)
O=c1oc2ccc(Br)cc2cc1S(=O)(=O)c1ccc(F)cc1	68% (active)
O=C(CCl)N1N=C(c2cccs2)CC1c1ccco1 (stereo not drawn)	55.2% (active)
COc1ccc(Nc2oc(COc3ccccc3OC)nc2C#N)cc1	77.8% (active)
Cc1cccc(Cc2cnc(N3C(=N)SC(C)C3=O)s2)c1 (stereo not drawn)	100% (active)
CCCS(=O)(=O)c1nnnn1-c1cccc(OC)c1	76.1% (active)
COc1ccc(Cc2nc(-c3ccc(-n4cccc4)cc3)no2)cc1OC	48.8% (inactive)
C/C(Cl)=C/Cn1c(SC(C)C)nc2c1c(=O)[nH]c(=O)n2C	-13.9% (inactive)
Cn1c(=O)c(C(=O)CCl)c(N)n(Cc2ccccc2)c1=O	72.4% (active)
O=[N+]([O-])c1cc([N+](=O)[O-])c2oc(-c3ccccc3)c(Br)c2c1O	66% (active)
O=C(Nc1nnc(-c2cccs2)o1)c1cccc(C(F)(F)F)c1	100% (active)
Cc1ccc(C(C)C)c(OCc2ccc(C(=O)N/N=C/c3cccc(O)c3O)cc2)c1	17.2% (inactive)
COc1ccccc1OCc1nnc(SCC(N)=O)n1-c1ccccc1	0.9% (inactive)
COc1cccc(Nc2nc(NCCO)c3ccccc3n2)c1	69.6% (active)
COc1ccc(-n2c(C)c([N+](=O)[O-])c3ccc(O)c(CN4CCCCC4)c32)cc1	28.8% (inactive)
COc1ccc(C(C(=O)NC2CCCCC2)N(C(=O)CCl)c2ccc(C)cc2)cc1 (stereo not drawn)	37% (inactive)
Nc1[nH]n2c(=O)cc(-c3ccccc3)nc2c1N=Nc1ccccc1	64.7% (active)
Cc1ccc(C(C)C)c(OCc2ccc(-c3nnco3)cc2)c1	12.4% (inactive)
CCOc1ccc2[nH]c3c(NCCc4ccc(OC)c(OC)c4)ncnc3c2c1	39.1% (inactive)
CCOc1ccc(S(=O)(=O)Nc2cnc3ccccc3c2)cc1	81.5% (active)
Nc1nn2c(-c3ccccc3)cc(=O)[nH]c2c1N=Nc1ccc(O)cc1	-17.5% (inactive)

Structure (SMILES)	inhibition
COc1cc(NC(=O)c2cccs2)c(C(=O)OCC(=O)c2cc(C)n(-c3ccccc3)c2C)cc1OC	41.1% (inactive)
CCCCCCc1cc2cc(C(=O)OCC)c(=O)oc2cc1O	9.4% (inactive)
CC(=O)c1ccc(-n2c(C)c(C(C)=O)c3cc(O)ccc32)cc1	50.8% (active)
Cc1cc(C(=O)CCl)c(C)n1CCc1ccccc1	47.1% (inactive)
CCN(CC)S(=O)(=O)c1cccc(C(=O)c2c(C)cc3ccccn23)c1	27.9% (inactive)
CC(C)(C)OC(=O)CNC(=O)c1[nH]cnc1C(=O)NC1CCN(C(=O)OC(C)(C)C)CC1	-15.2% (inactive)
Cc1ccc(NS(=O)(=O)c2ccc(-n3cccn3)cc2)c(C)c1	40.7% (inactive)
COc1ccc(OC)c(S(=O)(=O)N2CCN(c3ccccc3OC)CC2)c1	5% (inactive)
Cc1cccc(CS(=O)(=O)c2ncc(Cl)c(C(=O)Nc3nnc(C(C)C)s3)n2)c1	84.2% (active)
O=C(Nc1ccc([N+](=O)[O-])cc1)Nc1nc(-c2ccc(Cl)s2)cs1	42.8% (inactive)
Cc1cc(Br)ccc1SCC(=O)OC/C(O)=C(\C#N)c1nc2ccccc2[nH]1	106% (active)
Cn1c(=NC(=O)CCl)sc2ccccc21	37.1% (inactive)
CC(=O)N(Cc1ccc(F)cc1)C1=C(NCc2ccccc2)C(=O)c2ccccc2C1=O	91.2% (active)
O=[N+]([O-])c1ccc(N2CCN(c3ccccc3)CC2)nc1	-49.6% (inactive)
O=C(CN1CCN(c2cccc(Cl)c2)CC1)Nc1ccc(S(=O)(=O)N2CCOCC2)cc1	23.3% (inactive)
Cc1cc(C)c(C#N)c(SCc2nnc(-c3ccccc3)o2)n1	0% (inactive)
COc1ccc2[nH]cc(C(=O)CCl)c2c1	102% (active)
OCCCNc1nccc(-c2cc(Nc3cccc(Cl)c3)ncn2)n1	98.2% (active)
Cn1c(/C=C/c2ccc(Cl)cc2Cl)c([N+](=O)[O-])c(=O)n(C)c1=O	71.4% (active)
COc1cc(S(=O)(=O)n2cnc(C)c2)ccc1Br	-6% (inactive)
COc1ccc(Oc2ccccc2/C=N/O)cc1	81.6% (active)
CCOC(=O)c1sc(NC(=O)CSc2nc3c(cc2C#N)CCCCCC3)c(C#N)c1C	52.1% (active)
CCOc1ccc(NC(=O)C2CCCN(S(=O)(=O)c3c(C)noc3C)C2)cc1 (stereo not drawn)	49.2% (inactive)
Cc1cccc(-n2ncc3c(N(C)C4CCCCC4)ncnc32)c1	-64.4% (inactive)
COc1cc(NC(=O)COc2cc(O)c3c(c2)OC(C)(C)CC3=O)cc(OC)c1OC	64.6% (active)

Structure (SMILES)	inhibition
Oc1ccc2ccccc2c1N=Nc1ccccn1	95.8% (active)
COc1ccc(Cc2noc(CN3CCN(Cc4cccc(Cl)c4)CC3)n2)cc1OC	35.8% (inactive)
CCc1oc2ccccc2c1C(=O)c1cc(Br)c(O)c(Br)c1	71.9% (active)
CN(C)CC(CCC(CN(C)C)C(=O)c1ccccc1)C(=O)c1ccccc1 (stereo not drawn)	102% (active)
O=C(CSc1n[nH]c(-c2ccccn2)n1)Nc1cccc(Cl)c1	81.4% (active)
CC1CC(C)CN(C(=O)CSc2nc(Cc3cccs3)nc3ccccc23)C1 (stereo not drawn)	-34.3% (inactive)
COc1cccc(-c2nc(CS(=O)(=O)CC(=O)NCCc3ccccc3)c(C)o2)c1	11.1% (inactive)
O=C(N/N=C/c1ccc([N+](=O)[O-])o1)c1ccccc1-n1cccc1	45.7% (inactive)
CC(=O)N1CCCc2cc(S(=O)(=O)N3CCCC(C(=O)N4CCN(c5cc(C)ccc5C)CC4)C3)ccc21 (stereo not drawn)	45.4% (inactive)
O=C(Nc1nnc(S(=O)(=O)N2CCCCCC2)s1)c1ccc(Cl)cc1	-43% (inactive)
O=C(CCl)N1N=C(c2ccco2)CC1c1cccs1 (stereo not drawn)	56% (active)
NC(=S)Nc1cccc2cn[nH]c12	75.7% (active)
Cc1ccc(-n2[nH]c3c4c(ccc3c2=O)C(=O)c2ccccc2C4=O)cc1	99.4% (active)
Cc1ccc(-n2c(C)c([N+](=O)[O-])c3ccc(O)c(CN(C)C)c32)cc1	66.1% (active)
COc1cc(/C=N/NC(=O)c2ccc(COc3cc(C)ccc3C(C)C)cc2)cc(OC)c1O	40.7% (inactive)
O=C(Nc1ccc(OC(F)F)cc1)Nc1cccc(C(F)(F)F)c1	14.2% (inactive)
O=C(NC(=C(Cl)Cl)S(=O)(=O)c1ccc(Cl)cc1)c1ccccc1	97.1% (active)
O=C(CNC(=O)c1cccc(Br)c1)N/N=C/c1cc(Br)cc(Br)c1O	11.3% (inactive)
Cc1cccc(NC(=S)N/N=C/c2ccc([N+](=O)[O-])s2)c1	106% (active)
CCOC(=O)c1c(C)nc2sc3c(=O)n(-c4ccc(C(C)=O)cc4)nnc3c2c1-c1ccc(OC)cc1	5.1% (inactive)
O=C(c1cc(COc2ccc3ncccc3c2)on1)N1CCCCCC1	31.2% (inactive)
CC1(C)CC(N2CCCC2)=CC(=[N+]2CCCCCC2)C1	34% (inactive)
Cc1nn(-c2ccccc2)c(Cl)c1CN(C(=O)CCl)c1cccc2ccccc12	14.9% (inactive)
